Screens as filed in PubChem.
An excerpt weighted towards active compounds, which were near 15% of everything screened.
TDP1 cell noCPT: qHTS for Inhibitors of human tyrosyl-DNA phosphodiesterase 1 (TDP1): qHTS in cells in absence of CPT; DT40 Tdp1-/- hTDP1 cells, no CPT, ATP luminescence, 48 h; Potency, µM (doses to about 46.2 µM), most hits filed as inhibitors; 420,000 compounds, 15% hits; AID 686978, 2013; note: nearly all actives have a fitted effect of over 55% in size
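Seeded 400 DT40-hTDP1 cells/well (vehicle DMSO, no 20 nM CPT); pinned compounds; ≥48 hr at 37 °C; CellTiter-Glo luminescence as viability measure.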
VP16 counter: Gal4-VP16 reporter inhibition counter-screen; AID 2546; Drosophila S2 Gal4-VP16 UAS-luciferase, luminescence, 20 h; Potency, µM (titrated, usually from 53.6 µM), actives largely listed as inhibitors; 310,000 compounds, 3.5% hits;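 note: Gal4-VP16 expression switched on by copper sulfate through the metallothionein promoter; nearly all actives have a fitted effect of over 50% in size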
TDP1 cell CPT: DT40-hTDP1 cell growth loss with CPT; Potency, µM (titrated, usually from 46.2 µM), usual class: inhibitors; AID 686979; 420,000 compounds, 12% hits; chicken DT40 Tdp1-/-;hTDP1 cells + 20 nM CPT, ATP luminescence, 48 h; note: nearly all actives have a fitted effect of over 55% in size
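Cell growth measured by CellTiter-Glo luminescence after a minimum 48 h, 37 C compound exposure with 20 nM CPT in Tdp1-knockout DT40 cells stably expressing hTDP1, seeded 400/well; qHTS titration format.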
RORgamma inh: inhibitors of mouse ROR gamma transcriptional activity. P51450. Drosophila S2 Gal4-RORgamma UAS-luciferase reporter, 20 h. Potency, µM (highest dose often 53.6 µM), usual class: inhibitors. 310,000 compounds, 5.4% hits. AID 2551; note: nearly all actives have a fitted effect of over 60% in size
Target sequence (P51450 whole entry, looked up, the tested form may be a part): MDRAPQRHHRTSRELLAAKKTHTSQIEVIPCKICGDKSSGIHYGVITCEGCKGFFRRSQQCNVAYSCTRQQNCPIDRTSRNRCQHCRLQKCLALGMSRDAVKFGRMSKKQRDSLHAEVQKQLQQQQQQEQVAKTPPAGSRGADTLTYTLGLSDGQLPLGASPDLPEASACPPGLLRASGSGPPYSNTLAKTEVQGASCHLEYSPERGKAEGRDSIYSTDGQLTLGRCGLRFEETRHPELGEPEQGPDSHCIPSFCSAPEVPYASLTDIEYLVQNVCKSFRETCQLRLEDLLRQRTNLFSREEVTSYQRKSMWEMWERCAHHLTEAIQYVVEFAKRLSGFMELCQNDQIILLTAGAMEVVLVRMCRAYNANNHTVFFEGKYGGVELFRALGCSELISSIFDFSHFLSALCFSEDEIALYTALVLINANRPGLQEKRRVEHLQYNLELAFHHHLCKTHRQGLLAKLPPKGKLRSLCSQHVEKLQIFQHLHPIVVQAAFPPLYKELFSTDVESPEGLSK
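Compounds are pin-transferred onto Drosophila Schneider cells expressing a copper-inducible Gal4–ROR gamma transactivation domain fusion. After 1 hr, copper sulfate is added to 700 uM final; luciferase is read 20 hr later.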
12-LOX inh: blocks human arachidonate 12S-lipoxygenase; purified 12hLO, xylenol orange hydroperoxide absorbance; Potency, µM (doses to about 108 µM), actives largely listed as inhibitors; P18054; 580,000 compounds, 1.1% hits
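Purified human 12hLO (150 nM final) in 25 mM Hepes, 0.01% Triton X-100, pH 7.0 was preincubated 15 min at room temperature with compound. Then 40 uM arachidonic acid was added, 30 min. Hydroperoxide was read by Fe-XO absorbance ratio 573/405 nm.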
ELG1 DNA repair: blocks ELG1-dependent DNA repair in HEK293T cells; Potency, µM (highest dose often 46.1 µM), actives largely listed as inhibitors; HEK293T ELG1-luciferase reporter, luminescence, 16 h; DNA damage induced by 5-fluorouridine; 330,000 compounds, 2.3% hits; note: nearly all actives have a fitted effect of over 55% in size
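Reporter activity after DNA damage by 5-fluorouridine is monitored. Compound-treated cells incubate 16 hr at 37 °C, then ONE-Glo is added for 30 min before luminescence reading.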
Each line names hits and unclear results; the compound was inactive in the other large screens. Calls come from the whole dose curve; as a rule, active = well fitted curve in the direction sought with a large enough effect; inconclusive = small, poorly fitted or top-dose-only effect, or another doubt; inactive = no such curve, though single readings can be large; an effect the other way counts as inactive or inconclusive.

Cc1ccccc1C(=O)OCC(=O)NCC1COc2ccccc2O1 (centres undefined)	TDP1 cell noCPT 18µM, TDP1 cell CPT inconclusive (no result: VP16 counter, RORgamma inh)
O=C(c1ccccc1OCC1CCCN(Cc2nccs2)C1)N1CCCCC1 (centres undefined)	none (no result: TDP1 cell noCPT, VP16 counter, TDP1 cell CPT, RORgamma inh, ELG1 DNA repair)
Cc1cnc(C(=O)Nc2ccc(C)c(S(=O)(=O)N(C)C)c2)cn1	TDP1 cell noCPT 14.6µM, TDP1 cell CPT inconclusive, ELG1 DNA repair inconclusive
CCOc1ccc(-n2nc3cc(C)c(N)cc3n2)cc1	RORgamma inh 10µM, 12-LOX inh inconclusive, ELG1 DNA repair inconclusive
CS(=O)(=O)N1CC2(CCCCN2CC2CC2)Cc2ccccc21 (centres undefined)	none (no result: TDP1 cell noCPT, VP16 counter, TDP1 cell CPT, RORgamma inh, ELG1 DNA repair)
COc1ccc(CNC(=S)NC2CCCC2)cc1	TDP1 cell noCPT inconclusive, VP16 counter 7.9µM, TDP1 cell CPT inconclusive, RORgamma inh 8.9µM
COc1ccc(Cl)cc1S(=O)(=O)Nc1ccc2c(c1)n(C)c(=O)n2C	TDP1 cell noCPT inconclusive, TDP1 cell CPT 14.6µM, 12-LOX inh inconclusive, ELG1 DNA repair inconclusive
CNc1c(Br)cc(C(O)C2=CCc3ccccc32)cc1Br (centres undefined)	TDP1 cell noCPT 4.5µM, TDP1 cell CPT 8.9µM (no result: VP16 counter, RORgamma inh, 12-LOX inh, ELG1 DNA repair)
O=C(Cc1ccc(Cl)cc1)N/N=C1\CCCc2ccccc21	TDP1 cell noCPT 23µM, VP16 counter inconclusive, TDP1 cell CPT inconclusive, RORgamma inh inconclusive
O=C(c1ccco1)N1CCC2(CC1)CC(N1CCN(c3ccccn3)CC1)CCO2 (centres undefined)	none (no result: TDP1 cell noCPT, VP16 counter, TDP1 cell CPT, RORgamma inh, ELG1 DNA repair)
Cc1cc(C)cc(-n2c(SCC(=O)NCc3ccc4c(c3)OCO4)nc3ccccc3c2=O)c1	TDP1 cell noCPT 18µM, TDP1 cell CPT 7.3µM, ELG1 DNA repair inconclusive
O=C(N/N=C\c1cc(Cl)ccc1O)c1ccc(S(=O)(=O)N2CCCCC2)cc1	TDP1 cell noCPT 0.73µM, VP16 counter 3.5µM, TDP1 cell CPT 0.65µM, RORgamma inh 5µM, ELG1 DNA repair inconclusive
CC1(C)Cc2c(C#N)c(Nc3ccccc3)n3c(SCC(=O)N4CCCCC4)nnc3c2CO1	none (no result: TDP1 cell noCPT, VP16 counter, TDP1 cell CPT, RORgamma inh, ELG1 DNA repair)
CN(C)CCN1C(=O)C(O)=C(C(=O)c2cc3ccccc3o2)C1c1ccc(OCc2ccccc2)cc1 (centres undefined)	12-LOX inh 25µM (no result: TDP1 cell noCPT, VP16 counter, TDP1 cell CPT, RORgamma inh, ELG1 DNA repair)
COc1ccc(CN2C(=O)COc3ccccc3C2c2nc3ccccc3[nH]2)cc1 (centres undefined)	12-LOX inh inconclusive (no result: VP16 counter, RORgamma inh, ELG1 DNA repair)
CSc1ccccc1C(=O)C1CCCN(Cc2c(C)n(C)n(-c3ccccc3)c2=O)C1 (centres undefined)	TDP1 cell noCPT 29.1µM, TDP1 cell CPT inconclusive
CC1CCCCN1C(=O)CN1CCN(C(=O)CCc2c[nH]c3ccccc23)CC1 (centres undefined)	none (no result: TDP1 cell noCPT, VP16 counter, TDP1 cell CPT, RORgamma inh, ELG1 DNA repair)
O=C(c1cnn(-c2ccccc2F)c1-n1cccc1)N1CCN(c2ccccc2)CC1	none (no result: TDP1 cell noCPT, VP16 counter, TDP1 cell CPT, RORgamma inh, ELG1 DNA repair)
Cc1ccccc1Nc1c(-c2cccs2)nc2cccc(C)n12	TDP1 cell noCPT 13µM, TDP1 cell CPT 15µM (no result: VP16 counter, RORgamma inh, ELG1 DNA repair)
CCC1CN(C(=O)N2CCC(C(=O)N(C)Cc3ccccc3)CC2)c2ccccc2O1 (centres undefined)	TDP1 cell noCPT 15µM, TDP1 cell CPT inconclusive (no result: VP16 counter, RORgamma inh, ELG1 DNA repair)
N#CC(c1ccc(Cl)cc1)c1ccc2c(C(F)(F)F)cc(C(F)(F)F)nc2n1 (centres undefined)	TDP1 cell noCPT 0.58µM, VP16 counter inconclusive, TDP1 cell CPT 0.65µM, ELG1 DNA repair inconclusive
COc1ccccc1NS(=O)(=O)c1ccc(N/N=C/c2ccccc2OCC(=O)O)c([N+](=O)[O-])c1	12-LOX inh inconclusive
C/C(=N\Nc1nc(-c2ccc(C)cc2)nc2ccccc12)c1ccc([N+](=O)[O-])cc1	none (no result: TDP1 cell noCPT, TDP1 cell CPT, 12-LOX inh)
CCOC(=O)c1sc(Nc2nc3ccc(OC)cc3s2)cc1C	TDP1 cell noCPT inconclusive, TDP1 cell CPT inconclusive, RORgamma inh inconclusive
O=C(Cc1cccc2ccccc12)N/N=C/c1ccc(F)cc1	TDP1 cell noCPT inconclusive, TDP1 cell CPT inconclusive
COC(=O)c1ccc(NC(=O)C(NC(=O)c2ccc(C)cc2)C(C)C)c(C)c1 (centres undefined)	none (no result: TDP1 cell noCPT, VP16 counter, TDP1 cell CPT, RORgamma inh, ELG1 DNA repair)
Cc1ccccc1OCC(=O)N(Cc1nc(-c2ccccc2)no1)C(C)C	TDP1 cell noCPT inconclusive, TDP1 cell CPT inconclusive
